# According to PubChem BioAssay:
# Activity calls are given as the source filed them. Unless noted, the rule behind the calls is not given here.
# Columns and labels:
# [1] = tested on: Wnt5a (protein binding on small-molecule microarray); test: small molecules binding Wnt5a protein – biophysical, small-molecule microarray, 635/667 nm fluorescence, primary screen (AID 1142); conditions: 635 nm fluorescence, higher = more signal;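 note: fluorescence read at 667 nm with signal to noise per printed feature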
# [2] = ATP-based viability of Huh7 replicon cells – cell-based, CellTiter-Glo luminescence, basal, 48 h, cytotoxicity control for HCV replication inhibitor project, primary screen (AID 1143); conditions: higher = more signal, called active from +8 up or from −8 down;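 note: Huh7 hepatoma cells carrying a hepatitis C replication reporter with no stimulus; test concentration not given here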
# [3] = Pseudomonas biofilm growth suppression – PAO1 strain, BacTiter-Glo luminescence, LB-PBS, primary screen (AID 1144); conditions: P. aeruginosa PAO1 biofilm, 12 h, higher = more signal
# [4] = basal CRE-LacZ reporter activity in PC12 – cell-based, unstimulated, primary screen (AID 1145); conditions: no forskolin, luminescence, 4.5 h, higher = more signal, called active from +8 up or from −8 down
# [5] = forskolin-driven CRE-LacZ activity in PC12 – cell-based, CRE-LacZ reporter, forskolin-stimulated, primary screen (AID 1146); conditions: luminescence, 4.5 h, higher = more signal, called active from +8 up or from −8 down;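 note: PC12 cells with 6xCRE LacZ reporter stimulated by forskolin 10 µM; beta-galactosidase reporter signal reflecting CREB driven transcription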
# [6] = target: Streptavidin (Streptomyces avidinii) (UniProt P22629); test: compounds binding control protein streptavidin – biophysical, small-molecule microarray, 635/667 nm fluorescence, artefact control for SMM compound annotation, primary screen (AID 1147); conditions: higher = more signal;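 note: signal reflects streptavidin binding to arrayed compounds as a control protein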
# [7] = probe aInhba binding on compound microarray – biochemical, small-molecule microarray, 635/667 nm fluorescence, primary screen (AID 1148); conditions: higher = more signal;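 note: score merges 667nm spot fluorescence with signal-to-noise for antibody binding to printed compounds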
# Torsin-1A (Homo sapiens) [8] = target: Torsin-1A (Homo sapiens) (UniProt O14656); test: TOR1A wild-type binding on microarray – cell lysate, small-molecule microarray, lysate, 635/667 nm, primary screen (AID 1149); conditions: COS7 hTOR1A-WT lysate, 635 nm fluorescence, higher = more signal
# Torsin-1A (Homo sapiens) [9] = target: Torsin-1A (Homo sapiens) (UniProt O14656); test: torsin A mutant lysate binding on microarrays – cell lysate, small-molecule microarray, COS7 lysate, 635/667 nm fluorescence, primary screen (AID 1150); conditions: COS7 hTOR1A mutant lysate, 635 nm fluorescence, higher = more signal;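 note: score pools 667 nm emission and signal to noise measuring lysate protein binding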
# [10] = tested on: Sonic hedgehog protein (Shh); test: Sonic hedgehog microarray binding compounds – biochemical, small-molecule microarray, 635/667 nm fluorescence, primary screen (AID 1151); conditions: 635 nm fluorescence, higher = more signal;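 note: Shh protein binding to compounds spotted on small-molecule microarray slides; score combines spot fluorescence intensity with signal-to-noise across triplicate slides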
# Streptavidin (Streptomyces avidinii), sequence (P22629 whole entry, looked up): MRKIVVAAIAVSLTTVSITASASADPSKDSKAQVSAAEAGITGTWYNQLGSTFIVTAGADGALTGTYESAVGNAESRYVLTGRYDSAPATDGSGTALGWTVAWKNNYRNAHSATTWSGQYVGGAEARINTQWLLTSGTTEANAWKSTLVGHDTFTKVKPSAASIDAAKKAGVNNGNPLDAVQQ
# Torsin-1A (Homo sapiens), sequence (O14656 whole entry, looked up): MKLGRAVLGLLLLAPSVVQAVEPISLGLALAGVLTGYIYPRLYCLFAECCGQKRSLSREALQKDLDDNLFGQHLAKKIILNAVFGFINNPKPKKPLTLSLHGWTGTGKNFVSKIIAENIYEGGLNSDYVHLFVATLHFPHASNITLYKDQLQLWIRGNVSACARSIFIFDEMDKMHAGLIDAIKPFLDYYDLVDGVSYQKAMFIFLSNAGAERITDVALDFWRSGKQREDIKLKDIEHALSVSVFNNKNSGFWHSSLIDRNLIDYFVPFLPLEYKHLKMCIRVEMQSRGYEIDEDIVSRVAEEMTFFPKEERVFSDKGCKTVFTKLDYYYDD
Compound,composite z-score [1],z-score [2],z-score [3],z-score [4],z-score [5],composite z-score [6],composite z-score [7],composite z-score (Torsin-1A (Homo sapiens) [8]),composite z-score (Torsin-1A (Homo sapiens) [9]),composite z-score [10]
COc1cc2c(cc1O)C(C1CC1)N(C)CC2 (stereo not given),-0.201,-0.426 (inactive),0.991 (inactive),0.479 (inactive),-1.44 (inactive),-0.991,-0.203,-0.829,-1.04,-0.314
CCCCC(CC)C(O)C1C=CC2C(=O)N(C)C(=O)C2N1Nc1ccccc1 (stereo not given),0.122,0.136 (inactive),-0.152 (inactive),-0.14 (inactive),0.184 (inactive),0.454,0.017,-0.111,0.254,-0.76
CC(C)C(O)C1C=CC2C(=O)N(c3ccccc3)C(=O)C2N1Nc1ccccc1 (stereo not given),0.271,-3.03 (inactive),-1.35 (inactive),0.819 (inactive),0.418 (inactive),0.874,0.0756,0.64,0.923,1.04
COc1ccc(CCNC(=O)[C@@]2(c3ccc([N+](=O)[O-])cc3)CC(=O)N(C3CCCCC3)[C@@H]2c2ccc(CO)cc2)cc1,0.199,-1.48 (inactive),0.733 (inactive),-0.125 (inactive),-1.11 (inactive),0.0841,0.249,0.358,0.56,0.137
C#CCN([C@@H](Cc1ccccc1)C(=O)OC)[C@@H](/C=C/C1CC1)[C@H](O)Cc1ccccc1,-0.476,-3.22 (inactive),0.398 (inactive),1.67 (inactive),-0.0949 (inactive),-0.676,-0.157,0.239,-0.211,0.314
CC(C)C(CO)N1C(=O)[C@@H]2C3C(=O)OCCC/C=C\[C@H]3OC23C=CCN(Cn2nnc4ccccc42)C(=O)[C@@H]13 (stereo not given in full),-0.665,-0.252 (inactive),0.0208 (inactive),-1.44 (inactive),-0.0111 (inactive),-1.23,-0.128,-1.7,-1.07,0.0683
C=C[C@@H](CO)N(Cc1ccc(OC)cc1)S(=O)(=O)c1ccc(Br)cc1,-0.0447,-3.07 (inactive),-0.445 (inactive),-0.104 (inactive),-0.895 (inactive),0.396,-0.154,1.16,1.13,-0.0145
CCOC(=O)[C@@H]1CCCCN1C(=O)C(=O)OC,0.214,0.474 (inactive),0.594 (inactive),0.362 (inactive),1.56 (inactive),-0.0957,0.0118,0.188,-0.144,0.901
COCC(=C=CC[C@H](O)c1ccc(OCCO)cc1)CCO,0.0048,0.287 (inactive),0.163 (inactive),2.44 (inactive),-0.419 (inactive),-0.407,0.138,1.91,0.911,1.96
N#Cc1ccc(NN2C(C(O)c3ccc(Br)cc3)C=CC3C(=O)N(c4ccccc4)C(=O)C32)cc1 (stereo not given),0.395,-0.35 (inactive),-1.3 (inactive),0.0535 (inactive),-0.36 (inactive),0.843,0.222,0.441,0.604,0.834
[N-]=[N+]=Nc1ccccc1C[C@]1(C(=O)N2CCOCC2)COC(c2ccc(OCCCO)cc2)=N1,0.375,-4.38 (inactive),-0.33 (inactive),0.344 (inactive),-0.687 (inactive),1.42,0.191,0.442,0.507,-1.01
CCOC(=O)C[C@H]1[C@H](OC(=O)c2cc3ccccc3oc2=O)[C@@H](NC(=O)CC(C)C)c2cc(OCCCO)ccc2N1C(=O)c1ccc2ccccc2n1,-0.0457,0.152 (inactive),0.152 (inactive),4.46 (inactive),0.446 (inactive),0.138,-0.128,-0.0914,0.234,1.41
COC(=O)C1=CC(CCCO)=CC(c2cccs2)N(Cc2cccc(OC(F)(F)F)c2)C=C1C(=O)OC (stereo not given),0.237,-3.26 (inactive),0.759 (inactive),-0.815 (inactive),0.0187 (inactive),1.93,-0.0619,1,1.56,-0.403
O=C1OCCC=C[C@H]2OC34C=CCN(Cn5nnc6ccccc65)C(=O)[C@H]3N(CCCO)C(=O)[C@@H]4C12 (stereo not given in full),-0.197,-2.61 (inactive),-0.413 (inactive),-0.903 (inactive),-0.242 (inactive),-1.01,-0.161,-0.444,-2.04,-0.128
[N-]=[N+]=Nc1ccccc1C[C@]1(C(=O)O)COC(c2ccc(OCCCO)cc2)=N1,-0.0485,0.0518 (inactive),-0.812 (inactive),1.18 (inactive),-0.313 (inactive),-0.213,-0.0405,-2.54,-1.52,-1.14
COc1cc(NN2C(C(O)c3cc(OC)c(OC)c(OC)c3)C=CC3C(=O)N(C)C(=O)C32)cc(OC)c1OC (stereo not given),-0.019,-0.0088 (inactive),-0.792 (inactive),0.243 (inactive),0.445 (inactive),0.853,-0.0336,0.434,0.459,0.0774

Compound,composite z-score [1],z-score [2],z-score [3],z-score [4],z-score [5],composite z-score [6],composite z-score [7],composite z-score (Torsin-1A (Homo sapiens) [8]),composite z-score (Torsin-1A (Homo sapiens) [9]),composite z-score [10]
CC(CO)N1C(=O)[C@]2(C)C3C(=O)OCCC/C=C\[C@H]3OC23C=CCN(c2ccc(Cl)cc2)C(=O)[C@@H]13 (stereo not given in full),-0.313,0.612 (inactive),-1.53 (inactive),0.187 (inactive),-0.592 (inactive),-0.741,-0.316,-0.775,-0.734,0.0223
CC(C)(C)OC(=O)COc1cccc(C(=O)CCN2CCOCC2)c1,-0.143,-1.13 (inactive),2.34 (inactive),0.416 (inactive),12.2 (active),-0.081,0.034,-1.01,-0.646,0.216
C=CCC(OC(C)=O)[C@@H]1[C@@H](N(Cc2ccc(-c3ccccc3)cc2)C(=O)c2ccc(-c3ccccc3)cc2)c2cc(OCCCO)ccc2N1C(=O)c1ccc2ccccc2c1 (stereo not given in full),0.028,0.39 (inactive),-0.0995 (inactive),-0.23 (inactive),0.318 (inactive),0.485,-0.101,0.0449,-0.0178,0.255
C=CCOC(=O)[C@@H]1[C@H]2C(=O)O[C@H](c3ccccc3)[C@H](c3ccccc3)N2[C@H](c2ccc(OCCOC(=O)[C@@H]3C[C@@H]4C(=O)N[C@@H](CCCC[N+](C)(C)C)C(=O)N4[C@@H]3c3ccc(O)cc3)cc2)[C@@]12C(=O)Nc1ccc(I)cc12,0.865,-0.731 (inactive),-1.37 (inactive),-1.35 (inactive),0.206 (inactive),-0.111,0.0665,1.22,0.781,1.83
CCCCNC(=O)c1ccc(C#CC(C)(C)C)c(OC(C)=O)c1,0.0744,-1.7 (inactive),-0.245 (inactive),1.78 (inactive),-0.512 (inactive),1.01,-0.21,0.121,0.686,0.804
O=C1OCCC=C[C@H]2OC34C=CCN(c5ccc6ccccc6c5)C(=O)[C@H]3N(CCCO)C(=O)[C@@H]4C12 (stereo not given in full),-1.2,-2.26 (inactive),-0.633 (inactive),-0.0778 (inactive),-0.301 (inactive),-1.16,-0.239,-1.44,-1.79,-1.93
C=C[C@H]1C(C(=O)OCC)=CC[C@@H](c2ccccc2)N1S(=O)(=O)c1ccc(C)cc1,0.197,-4.68 (inactive),-0.376 (inactive),-0.0137 (inactive),0.299 (inactive),0.767,0.13,0.683,0.508,0.056
C=CCNC(=O)[C@@H]1[C@H]2C(=O)O[C@H](c3ccccc3)[C@H](c3ccccc3)N2[C@H](c2ccccc2OCCO)[C@@]12C(=O)Nc1ccc(C#CCCO)cc12,0.27,-3.75 (inactive),-1.2 (inactive),-1.7 (inactive),-1.17 (inactive),-0.158,0.0111,0.188,0.527,2.03
CCC#CCN(Cc1ccccc1Br)[C@H](/C=C/C1CC1)[C@@H](O)Cc1ccccc1,-0.679,-2.43 (inactive),-1.23 (inactive),2.67 (inactive),-0.835 (inactive),-0.529,-0.154,-0.806,0.0257,-0.643
CC(C)c1ccc(NN2C(C(O)c3ccc(F)cc3)C=CC3C(=O)N(c4ccccc4)C(=O)C32)cc1 (stereo not given),0.306,-0.953 (inactive),-1.63 (inactive),0.812 (inactive),0.3 (inactive),1.7,0.324,-0.448,0.0626,-0.0155
CN(C)c1ccc(C(O)C2C=CC3C(=O)NC(=O)C3N2Nc2ccccn2)cc1 (stereo not given),0.0094,1 (inactive),0.161 (inactive),-1.49 (inactive),0.337 (inactive),0.0863,-0.152,1.05,0.927,0.862
CCCCN1CC=CC23O[C@@H]4/C=C\CCC(C)OC(=O)C4[C@H]2C(=O)N(CCCO)[C@@H]3C1=O (stereo not given in full),-0.636,-0.183 (inactive),1.21 (inactive),0.0605 (inactive),0.0507 (inactive),-0.774,-0.247,-1.54,-1.15,-0.36
[N-]=[N+]=Nc1ccccc1C[C@]1(C(=O)NCC(O)CO)COC(c2ccc(OCCCO)cc2)=N1 (stereo not given in full),0.123,-0.231 (inactive),-0.3 (inactive),0.493 (inactive),-1.1 (inactive),0.305,-0.0131,1.3,1.72,-1.46
CCCCCCCCCC(O)C1C=CC2C(=O)N(c3ccccc3)C(=O)C2N1Nc1cc(OC)c(OC)c(OC)c1 (stereo not given),-0.128,-4.06 (inactive),0.123 (inactive),0.815 (inactive),-0.262 (inactive),0.581,-0.0334,-1.45,-0.241,-0.511
CCC1=C2CN(Cc3ccccc3)[C@@H](C(=O)Cc3ccccc3)C2C=CCC1 (stereo not given in full),-0.245,-3.57 (inactive),0.0518 (inactive),-0.142 (inactive),1.73 (inactive),0.0145,-0.0331,-0.645,-0.124,0.553
